tim10-1 inh – growth inhibitors of tim10-1 mutant yeast, primary screen, luminescence, uHTS; S. cerevisiae tim10-1 ts strain growth, BacTiter-Glo, 24 h; inhibition, % at 20 µM; 330,000 compounds, 2.2% hits; AID 463190, 2010;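 active = inhibition of at least 40%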;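 note: mutant grown at 25 °C; 0% = DMSO wells with yeast and 100% = wells holding no yeast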
NLRP3 yeast inh – NALP3 inflammasome inhibitors in reconstituted yeast, primary screen, luminescence, uHTS; AID 2825, 2010; inhibition, % at 10 µM; 330,000 compounds, 0.39% hits; Yeast reconstituted NLRP3/ASC/caspase-1, beta-gal luminescence, 24 h;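 active = inhibition of 50% or more; inactive = inhibition below 50%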;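 note: plate controls were induced DMSO wells for no effect and uninduced yeast grown without galactose for full effect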
TIM10 inh – growth inhibitors of isogenic TIM10 control yeast, primary screen, counter-screen for tim10-1 yeast inhibitor project, luminescence, uHTS; S. cerevisiae TIM10 strain growth, BacTiter-Glo luminescence, 24 h; inhibition, % at 10 µM; 330,000 compounds, 1.4% hits; AID 463195, 2010;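 active = inhibition of 40% or more at the single tested concentration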;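 note: wild-type TIM10 isogenic control strain grown at permissive 25 °C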
SKKanGAS inh – S. pyogenes SKKanGAS growth inhibitors in kanamycin, primary screen, streptokinase expression inhibitor project, SKKanGAS strain, BacTiter-Glo luminescence. 6 h. inhibition, % at 7.5 µM. 300,000 compounds, 1.3% hits. AID 1662, 2009;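 active = mean replicate score, as percent of positive control median, at least 50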;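 note: strain carries kanamycin resistance gene driven by streptokinase promoter and grows in 40 µg/ml kanamycin; loss of luminescence reflects streptokinase promoter inhibition or plain growth inhibition; 0% = median of DMSO wells and 100% = positive control at its reference dose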
tim23-1 inh – growth inhibitors of tim23-1 mutant yeast, primary screen, luminescence, uHTS; S. cerevisiae tim23-1 growth, BacTiter-Glo luminescence, 24 h; 330,000 compounds, 1.3% hits; AID 463212, 2010; inhibition, % at 20 µM;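 active = growth inhibition of the mutant yeast at or above 50%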;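 note: temperature-sensitive mutant grown at 25 °C; plate controls were DMSO-treated mutant yeast for no effect and medium wells lacking yeast for full effect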
An asterisk follows results filed as active. This is a sample that favours compounds with a hit; in the whole collection about 4.6% have one here.

`CCCCC(CC)CN1C(=O)/C(=C/c2ccncc2)SC1=S` (configuration not stated) gave tim10-1 inh 33, NLRP3 yeast inh 9, TIM10 inh 13, SKKanGAS inh 87* and tim23-1 inh 37.
Screening O=C(OCN1C(=O)c2ccccc2C1=O)c1cccc(S(=O)(=O)N2CCOCC2)c1 returned tim10-1 inh 7, NLRP3 yeast inh 14, TIM10 inh 10, SKKanGAS inh -2 and tim23-1 inh 16.
Screening CC(C)C(NC(=O)c1ccccc1F)C(=O)NCc1ccc(F)cc1 (configuration not stated) returned tim10-1 inh 4, NLRP3 yeast inh 22, TIM10 inh 2, SKKanGAS inh -1 and tim23-1 inh 16.
Screening O=C(c1cccs1)N1CCC(c2nc3c(nnn3Cc3ccccc3Cl)c(=O)[nH]2)CC1 returned tim10-1 inh 13, NLRP3 yeast inh 23, TIM10 inh -10, SKKanGAS inh 52* and tim23-1 inh 16.
Screening Cc1ccc(S(=O)(=O)/N=C2\C=C(Nc3cccc(C(=O)O)c3)C(=O)c3ccccc32)cc1 returned tim10-1 inh 18, NLRP3 yeast inh 22, TIM10 inh 18, SKKanGAS inh 87* and tim23-1 inh 32.
Oc1ccc(C2=NN(c3ccccc3)C(c3ccc(F)cc3)C2)cc1 (configuration not stated) was read as tim10-1 inh -4, NLRP3 yeast inh 9, TIM10 inh 12, SKKanGAS inh 81* and tim23-1 inh 26.
CN(CC(=O)Nc1ccccc1Cl)C(=O)CN1C(=O)NC(c2ccccc2)(c2ccccc2)C1=O was read as tim10-1 inh 4, NLRP3 yeast inh -2, TIM10 inh 7 and tim23-1 inh 1.
Screening COc1ccc2c(c1)CCCC21NC(=O)N(CC(=O)NCc2cccs2)C1=O (configuration not stated) returned tim10-1 inh 0, NLRP3 yeast inh 9, TIM10 inh -3 and tim23-1 inh 8.
Oc1csc(Cc2nc(-c3ccc(-c4ccccc4)cc3)cs2)n1 was read as tim10-1 inh 21, NLRP3 yeast inh 12, TIM10 inh 12, SKKanGAS inh -4 and tim23-1 inh 7.
For Cc1ccc(C)c(/C=C/C(=O)c2ccccc(=O)c2O)c1 the results were SKKanGAS inh 99*.
`CCC(=O)c1ccc(OC(=O)C2CCN(C3=NS(=O)(=O)c4ccccc43)CC2)cc1` gave tim10-1 inh 10, NLRP3 yeast inh 6, TIM10 inh 8 and tim23-1 inh 8.
For OC(CNCCC1C=Nc2ccccc21)Cn1c2ccc(Cl)cc2c2cc(Cl)ccc21 (configuration not stated) the results were SKKanGAS inh 136*.
`Cc1ccc2nc(Nc3nc(C)cc(-c4ccccc4)n3)[nH]c(=O)c2c1` gave tim10-1 inh -1, NLRP3 yeast inh 27, TIM10 inh 9, SKKanGAS inh 86* and tim23-1 inh -15.
COc1cc(OC)cc(C(=O)NC(C(=O)N2CCc3ccccc3C2)C(C)C)c1 (configuration not stated) was read as tim10-1 inh 24, NLRP3 yeast inh 11, TIM10 inh -9, SKKanGAS inh -5 and tim23-1 inh 26.
O=C(Nc1nc(-c2ccc(F)c(F)c2)cs1)Nc1ccc(F)cc1F was read as tim10-1 inh -14, NLRP3 yeast inh 13, TIM10 inh -23, SKKanGAS inh 0 and tim23-1 inh -6.
Screening NS(=O)(=O)c1cccc(NC(=O)CCN2C(=O)C3CCCCC3C2=O)c1 (configuration not stated) returned tim10-1 inh 12, NLRP3 yeast inh -4, TIM10 inh 6 and tim23-1 inh 8.
`c1ccc(C2CCC(N3CCN(c4ccccc4)CC3)CC2)cc1` (configuration not stated) gave tim10-1 inh -77, NLRP3 yeast inh 13, TIM10 inh -77, SKKanGAS inh 1 and tim23-1 inh -33.
Screening COc1ccccc1N1CCN(S(=O)(=O)CCNC(=O)c2cccc(F)c2)CC1 returned tim10-1 inh -4, NLRP3 yeast inh 12, TIM10 inh 1, SKKanGAS inh -1 and tim23-1 inh 12.
For S=C(NNc1ccnc2cc(Cl)ccc12)Nc1ccc(Cl)cc1Cl the results were tim10-1 inh 29, NLRP3 yeast inh 21, TIM10 inh -17, SKKanGAS inh 71* and tim23-1 inh 47.
`O=S(=O)(NC1CC(NS(=O)(=O)OCC(Cl)(Cl)Cl)C2CCCCC12)OCC(Cl)(Cl)Cl` (configuration not stated) gave tim10-1 inh -8, NLRP3 yeast inh 16, TIM10 inh -45, SKKanGAS inh 91* and tim23-1 inh -17.
Screening Cc1ccccc1OCC(=O)NNC(=S)NC(=O)c1ccco1 returned tim10-1 inh 6, NLRP3 yeast inh 30, TIM10 inh 18, SKKanGAS inh 115* and tim23-1 inh -30.
CCc1ccc(S(=O)(=O)/N=C2\C=C(Nc3ccc(C(=O)O)cc3)C(=O)c3ccccc32)cc1 was read as tim10-1 inh 30, NLRP3 yeast inh 30, TIM10 inh 6, SKKanGAS inh 96* and tim23-1 inh 45.
For O=C1c2[nH]nc(-c3ccccc3O)c2C(c2cccc(Cl)c2)N1Cc1ccco1 (configuration not stated) the results were tim10-1 inh 34, NLRP3 yeast inh 3, TIM10 inh -5, SKKanGAS inh 50* and tim23-1 inh 42.
`Nc1nc(SCC(=O)NC2CCCCC2)n[nH]1` gave tim10-1 inh -5, NLRP3 yeast inh 9, TIM10 inh -6, SKKanGAS inh 1 and tim23-1 inh 5.
COc1cccc(OC)c1C(=O)NC(=S)NNC(=O)[C@H]1C[C@@H]1c1ccccc1 was read as tim10-1 inh 22, NLRP3 yeast inh 23, TIM10 inh 14, SKKanGAS inh 79* and tim23-1 inh 0.
For CC(C)(C)c1ccc(OCc2ccc(C(=O)N/N=C/c3ccc(O)c(O)c3)cc2)cc1 the results were tim10-1 inh 11, NLRP3 yeast inh 27, TIM10 inh -3, SKKanGAS inh 62* and tim23-1 inh 9.
Screening CCN(CC)/C(=N\S(=O)(=O)c1ccc(F)cc1)c1ccccc1 returned tim10-1 inh 9, NLRP3 yeast inh 8, TIM10 inh 14, SKKanGAS inh 1 and tim23-1 inh 10.
Screening CCN1CCN(Cc2ccc(NC(=O)c3ccc(C)c(NC(=O)c4c[nH]c5cc(C(F)(F)F)ccc5c4=O)c3)cc2C(F)(F)F)CC1 returned tim10-1 inh 25, NLRP3 yeast inh 6, TIM10 inh 10, SKKanGAS inh 92* and tim23-1 inh 6.
O=C(Oc1coc(CSc2ncccn2)cc1=O)c1ccco1 was read as tim10-1 inh 22, NLRP3 yeast inh -2, TIM10 inh 29, SKKanGAS inh 11 and tim23-1 inh 16.
`COc1cccc(NCc2cc(=O)oc3cc(C)c(O)cc23)c1` gave tim10-1 inh 0, NLRP3 yeast inh 6, TIM10 inh -8, SKKanGAS inh 99* and tim23-1 inh 8.

High-throughput results deposited in PubChem BioAssay by several laboratories.
